PubChem BioAssay (NCATS)
Where “and” joins values, the source holds several entries; their conditions need not be identical. Equal entries are not always repeated. Records with an inconclusive call do not appear. Where a call stands in place of a potency, no number is given. Values without a mark were called inactive. Calls of active or inactive are those of the source. Calls follow the shape of the dose curve; as a rule, active = well fitted curve in the direction sought with a large enough effect; inconclusive = small, poorly fitted or top-dose-only effect, or another doubt; inactive = no such curve, though single readings can be large; an effect the other way counts as inactive or inconclusive.

Tests used:
[1] = test system: Zika virus NS2B-NS3 protease (linked construct); assay: Primary screen NINDS Rhodamine qHTS for Zika virus inhibitors (AID 1347160); also: nearly all actives have a fitted effect of over 55% in size; also: potency is read from the fitted curve at half-maximal effect
Procedure, shortened: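 Single-chain NS2B-NS3 protease, 25 nM, pH 8.0; compounds preincubated 15 min. Activity: Rhodamine110 release from 1.5 microM substrate over 15 min, room temperature, data fitted to 4-parameter Hill.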

[2] = qHTS to identify inhibitors of the type 1 interferon - major histocompatibility complex class I in skeletal muscle: primary screen against the NCATS Pharmaceutical Collection (AID 1347407);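 also: luminescence of HiBiT knocked into endogenous HLA-B as interferon-induced MHC class I level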
Procedure, shortened: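 Luminescence from HiBiT-tagged endogenous HLA-B*08:01 served as the read-out of IFN-beta-induced MHC class I in CRISPR-engineered C25cl48 myoblasts. Cells received 4 ng/ml IFN-beta plus compound (high final 46 uM, […]) for 24 h.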

[3] = target: Lysine-specific demethylase 5B (Homo sapiens) (UniProt Q9UGL1); assay: Optimization screen for KDM5B Histone Demethylases FDH coupled qHTS against the LOPAC library (AID 1347166)
Chain of Lysine-specific demethylase 5B (Homo sapiens) (Q9UGL1 whole entry, looked up): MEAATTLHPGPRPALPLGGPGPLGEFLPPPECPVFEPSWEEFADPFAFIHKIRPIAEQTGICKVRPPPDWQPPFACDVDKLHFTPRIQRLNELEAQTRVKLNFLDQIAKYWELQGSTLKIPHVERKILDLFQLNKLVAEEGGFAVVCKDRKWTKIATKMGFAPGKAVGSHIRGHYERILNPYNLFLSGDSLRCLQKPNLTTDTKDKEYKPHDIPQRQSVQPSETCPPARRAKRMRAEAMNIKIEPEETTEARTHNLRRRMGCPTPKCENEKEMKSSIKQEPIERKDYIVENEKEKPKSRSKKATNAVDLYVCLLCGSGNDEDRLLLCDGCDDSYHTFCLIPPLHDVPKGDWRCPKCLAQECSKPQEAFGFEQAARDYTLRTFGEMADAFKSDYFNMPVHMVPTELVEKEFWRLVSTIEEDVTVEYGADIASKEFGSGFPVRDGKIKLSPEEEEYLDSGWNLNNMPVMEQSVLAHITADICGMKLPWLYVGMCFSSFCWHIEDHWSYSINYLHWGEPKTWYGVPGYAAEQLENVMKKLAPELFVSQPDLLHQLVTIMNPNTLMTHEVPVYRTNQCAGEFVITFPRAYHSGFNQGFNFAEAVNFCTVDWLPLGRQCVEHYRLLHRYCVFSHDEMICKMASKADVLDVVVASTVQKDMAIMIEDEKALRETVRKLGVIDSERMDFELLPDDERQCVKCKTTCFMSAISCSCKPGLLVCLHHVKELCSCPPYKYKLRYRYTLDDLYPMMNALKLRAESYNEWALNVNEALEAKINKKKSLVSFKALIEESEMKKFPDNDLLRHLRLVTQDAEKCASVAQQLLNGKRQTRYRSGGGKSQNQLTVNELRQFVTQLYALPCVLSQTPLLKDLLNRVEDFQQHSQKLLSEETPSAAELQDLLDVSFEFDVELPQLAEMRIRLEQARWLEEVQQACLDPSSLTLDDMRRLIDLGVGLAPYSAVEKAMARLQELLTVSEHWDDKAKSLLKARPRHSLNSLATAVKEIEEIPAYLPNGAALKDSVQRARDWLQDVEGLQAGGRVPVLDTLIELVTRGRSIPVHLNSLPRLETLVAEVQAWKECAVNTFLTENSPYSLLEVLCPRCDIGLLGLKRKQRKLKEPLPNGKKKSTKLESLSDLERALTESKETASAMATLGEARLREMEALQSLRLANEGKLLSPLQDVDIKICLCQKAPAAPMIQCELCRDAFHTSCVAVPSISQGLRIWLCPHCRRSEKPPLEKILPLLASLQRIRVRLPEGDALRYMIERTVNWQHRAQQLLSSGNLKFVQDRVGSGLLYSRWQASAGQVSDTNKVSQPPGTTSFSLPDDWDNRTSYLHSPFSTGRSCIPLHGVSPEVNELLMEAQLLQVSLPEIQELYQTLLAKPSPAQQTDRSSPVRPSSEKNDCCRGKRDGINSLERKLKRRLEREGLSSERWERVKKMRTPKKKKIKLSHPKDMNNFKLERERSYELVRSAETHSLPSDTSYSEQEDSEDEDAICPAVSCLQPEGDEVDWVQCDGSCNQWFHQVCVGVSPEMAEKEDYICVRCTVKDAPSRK
Procedure, shortened: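 KDM5BDeltaAP (200nM final) in 50mM HEPES pH 7.5, 0.01% Tween-20 was preincubated with compound for 10 min at room temperature. A substrate mix of 12.5uM H3K4Me3, 25uM a-ketoglutarate, ascorbate, Fe2+, NAD+ and formaldehyde dehydrogenase was then added. NADH fluorescence (340/450 nm) was read initially and after 30 min.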

[4] = qHTS to identify inhibitors of the type 1 interferon - major histocompatibility complex class I in skeletal muscle: primary screen against the NCATS LOPAC collection (AID 1347405);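 also: lytic HiBiT luminescence reporting HLA-B protein level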
Procedure, shortened: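 After 24 h at 37 C with compounds (7-point, 1:4.3 dilutions, 46 uM top final) plus 4 ng/ml IFN-beta, luminescence from lytic HiBiT detection was measured. HLA-B*08:01 in C25cl48 myoblasts carried an endogenous C-terminal HiBiT tag; medium lacked dexamethasone.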

[5] = Confirmatory screen NINDS Rhodamine qHTS for Zika virus inhibitors (AID 1347161); settings: purified enzyme assay, Rhodamine110 substrate fluorescence, 15 min; also: potency is read from the fitted curve at half-maximal effect; nearly all actives have a fitted effect of over 60% in size
Procedure, shortened: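 In 10 mM Tris-HCl pH 8.0 containing 0.01% Tween 20, linked NS2B-NS3 protease (25 nM final) is exposed to test compounds for 15 min. Cleavage of 1.5 microM Rhodamine110 substrate is tracked by fluorescence over 15 min.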

[6] = test system: Zika virus NS2B-NS3 protease (linked); assay: 384 well plate NINDS AMC confirmatory qHTS for Zika virus inhibitors (AID 1347163); also: nearly all actives have a fitted effect of over 50% in size; also: potency is read from the fitted curve at half-maximal effect
Procedure, shortened: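 Fluorescence at 355/460 nm was read after 25 minutes of cleavage of 30 microM Ac-VKTGKR-AMC at room temperature, in the dark. Before substrate addition, compounds (up to 1 mM final) sat ~15 minutes with 5, 30 or 60 nM linked protease. Signals were normalized to no-enzyme and no-inhibitor wells.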

[7] = test system: Zika virus NS2B-NS3 protease (linked construct); assay: 384 well plate NINDS Rhodamine confirmatory qHTS for Zika virus inhibitors (AID 1347164); settings: rhodamine-110 peptide substrate fluorescence;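 also: fluorescence from protease cleavage of Ac-LKRR-rhodamine 110 substrate; potency is read from the fitted curve at half-maximal effect; nearly all actives have a fitted effect of over 65% in size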
Procedure, shortened: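 Enzyme (final 5/30/60 nM) + cpd (DMSO), ~15 min; add Ac-LKRR-Rd 10 microM final; 25 min RT, dark; FI ex 485/em 538; normalized to no-enzyme, no-inhibitor ctrls; aprotinin intraplate ctrl.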

[8] = Vero cells viability qHTS for Zika virus inhibitors (AID 1347167); also: potency is read from the fitted curve at half-maximal effect
Procedure, shortened: (§1)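 Luminescent ATP readout (CellTiter Glo) after 30 min at 37 degrees C gives viability; cells in DMEM + 4% FBS were treated 24 to 48 hours with compound, following overnight attachment.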

[9] = HepG2 cells viability qHTS for Zika virus inhibitors (AID 1347168)
Procedure, shortened: as §1

[10] = Tertiary RLuc qRT-PCR qHTS assay for Zika virus inhibitors (AID 1347169); also: nearly all actives have a fitted effect of over 55% in size; also: potency is read from the fitted curve at half-maximal effect
Procedure, shortened: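 Vero, 1,000 cells/well, o/n 37 C; cpd pinned in DMSO; ZIKV-RLuc Cambodian, MOI 1-2, 48-72 h 37 C; live-cell RLuc substrate, lum read at 1-1.5 h.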

## Nc1nc2c(ncn2CCC(CO)CO)c(=O)[nH]1
[1]
  Potency: inactive
[2]
  Potency: inactive

## CCN(CC)CCNC(=O)c1cc(Cl)c(N)cc1OC
[1]
  Potency: inactive
[3]
  outcome: inactive
[4]
  Potency: inactive
[2]
  Potency: inactive

## c1ccc(CN(CC2=NCCN2)c2ccccc2)cc1
[1]
  Potency: inactive
[2]
  Potency: inactive

## Cc1cc(C(C#N)c2ccc(Cl)cc2)c(Cl)cc1NC(=O)c1cc(I)cc(I)c1O (centres undefined)
[1]
  Potency: 3.16 µM (active)
[5]
  Potency: 2.78 µM (active) and 2.21 µM (active)
[6]
  Potency: 4.47 µM (active)
[7]
  Potency: 1.78 µM (active)
[8]
  Potency: 13.1 µM (active)
[9]
  outcome: inactive
[10]
  Potency: 6.58 µM (active) and 16.5 µM (active)
[2]
  Potency: inactive

## Nc1ccc(S(=O)(=O)Nc2nccs2)cc1
[1]
  Potency: inactive
[2]
  Potency: inactive

## O=C1Nc2ccc(Cl)cc2[C@@](C#CC2CC2)(C(F)(F)F)O1
[1]
  Potency: inactive
[2]
  Potency: inactive

## Cc1cc(N)c2ccccc2[n+]1CCCCCCCCCC[n+]1c(C)cc(N)c2ccccc21
[1]
  Potency: inactive
[4]
  Potency: inactive

## COc1ccc(Cl)cc1C(=O)NCCc1ccc(S(=O)(=O)NC(=O)NC2CCCCC2)cc1
[1]
  Potency: inactive
[3]
  outcome: inactive
[4]
  Potency: inactive

## CCOC(=O)[C@H](CCc1ccccc1)N[C@@H](C)C(=O)N1C(=O)N(C)C[C@H]1C(=O)O
[1]
  Potency: inactive
[2]
  Potency: inactive

## C[C@@H]1C[C@H]2[C@@H]3C[C@H](F)C4=CC(=O)C=C[C@]4(C)[C@@]3(F)[C@@H](O)C[C@]2(C)[C@@]1(O)C(=O)CO
[1]
  Potency: inactive
[2]
  Potency: inactive

## CC/C=C(\C(=O)N[C@@H]1C(=O)N2C(C(=O)OCOC(=O)C(C)(C)C)=C(COC(N)=O)CS[C@H]12)c1csc(N)n1
[1]
  Potency: inactive
[2]
  Potency: inactive

## Cn1c(=O)c2c(ncn2CC2OCCO2)n(C)c1=O
[1]
  Potency: inactive

## O=c1[nH]cnc2c1ncn2[C@@H]1O[C@H](CO)[C@@H](O)[C@H]1O
[1]
  Potency: inactive
[2]
  Potency: inactive

## O=C(CCCN1CCN(c2ccccn2)CC1)c1ccc(F)cc1
[1]
  Potency: inactive
[2]
  Potency: inactive

## CCCCN1CCCC[C@H]1C(=O)Nc1c(C)cccc1C
[1]
  Potency: inactive
[2]
  Potency: inactive

## CCOc1ccc2ccccc2c1C(=O)N[C@@H]1C(=O)N2[C@@H]1SC(C)(C)[C@@H]2C(=O)O
[1]
  Potency: inactive
[2]
  Potency: inactive

## CCN(CC)C(=O)Nc1ccc(OCC(O)CNC(C)(C)C)c(C(C)=O)c1 (centres undefined)
[1]
  Potency: inactive

## CC(C)(C)C(=O)C(Oc1ccc(Cl)cc1)n1ccnc1 (centres undefined)
[1]
  Potency: inactive
[2]
  Potency: inactive

## CNC(=O)Oc1ccc2c(c1)[C@]1(C)CCN(C)[C@@H]1N2C
[1]
  Potency: inactive
[3]
  outcome: inactive
[4]
  Potency: inactive

## CC(C)c1c(C(=O)Nc2ccccc2)c(-c2ccccc2)c(-c2ccc(F)cc2)n1CC[C@@H](O)C[C@@H](O)CC(=O)O
[1]
  Potency: inactive
[4]
  Potency: inactive

## CN1CCC[C@@H]1Cc1c[nH]c2ccc(CCS(=O)(=O)c3ccccc3)cc12
[1]
  Potency: inactive
[4]
  Potency: inactive
[2]
  Potency: inactive

## CCOC(CN1CCN(CC(C)C(=O)c2ccccc2)CC1)c1ccccc1 (centres undefined)
[1]
  Potency: inactive
[2]
  Potency: inactive

## Cc1ccc2nc(N)[nH]c(=O)c2c1Sc1ccncc1
[1]
  Potency: inactive
[2]
  Potency: inactive

## CC(C)(C(=O)O)c1ccc(C(O)CCCN2CCC(C(O)(c3ccccc3)c3ccccc3)CC2)cc1 (centres undefined)
[1]
  Potency: inactive
[3]
  outcome: inactive
[4]
  Potency: inactive
[2]
  Potency: inactive

## CCOc1nc2cccc(C(=O)O)c2n1Cc1ccc(-c2ccccc2-c2nn[nH]n2)cc1
[1]
  Potency: inactive
[2]
  Potency: inactive

## CN1CCOC(c2ccccc2)c2ccccc2C1 (centres undefined)
[1]
  Potency: inactive
[2]
  Potency: inactive

## OCC(O)CN1CCN(c2ccccc2)CC1 (centres undefined)
[1]
  Potency: inactive

## CC(C(O)c1ccc(O)cc1)N1CCC(Cc2ccccc2)CC1 (centres undefined)
[1]
  Potency: inactive
[3]
  outcome: inactive
[4]
  Potency: inactive
[2]
  Potency: inactive

## COc1ccc2[nH]c(S(=O)Cc3ncc(C)c(OC)c3C)nc2n1 (centres undefined)
[1]
  Potency: inactive
[2]
  Potency: inactive

## CCCCc1ncc(/C=C(\Cc2cccs2)C(=O)O)n1Cc1ccc(C(=O)O)cc1
[1]
  Potency: inactive
[4]
  Potency: inactive
[2]
  Potency: inactive

## COc1ccc2cc1Oc1ccc(cc1)C[C@H]1c3c(cc4c(c3Oc3cc5c(cc3OC)CCN(C)[C@@H]5C2)OCO4)CCN1C
[1]
  Potency: inactive

## C[C@@H]1CN(c2c(F)c(F)c3c(=O)c(C(=O)O)cn(C4CC4)c3c2F)C[C@H](C)N1
[1]
  outcome: inactive [at 10.7 µM]
[2]
  Potency: inactive

## CS(=O)(=O)c1ccc([C@@H](O)[C@@H](CF)NC(=O)C(Cl)Cl)cc1
[1]
  Potency: inactive
[2]
  Potency: inactive

## CCCCOc1cc(C(=O)OCCN(CC)CC)ccc1N
[1]
  Potency: inactive
[2]
  Potency: inactive

## CSc1ccc2c(c1)C(N1CCN(C)CC1)Cc1ccccc1S2 (centres undefined)
[3]
  outcome: inactive

## Nc1ncnc2c1ncn2[C@@H]1O[C@H](CO)[C@@H](O)[C@H]1O
[3]
  outcome: inactive
[4]
  Potency: inactive

## Nc1cc(=O)[nH]c(N)n1
[3]
  outcome: inactive
[4]
  Potency: inactive
[2]
  Potency: inactive

## NC(=O)c1ncn([C@@H]2O[C@H](CO)[C@@H](O)[C@H]2O)n1
[3]
  outcome: inactive
[4]
  Potency: inactive

## CC(C)(O)c1ccccc1CC[C@@H](SCC1(CC(=O)O)CC1)c1cccc(/C=C/c2ccc3ccc(Cl)cc3n2)c1
[6]
  Potency: inactive
[7]
  Potency: 112 µM (active)
[8]
  Potency: inactive
[9]
  outcome: inactive
[10]
  Potency: inactive

## CN(C)CCCN1c2ccccc2Sc2ccc(Cl)cc21
[3]
  outcome: inactive
